Active and inactive are the calls of the source. How the source made its calls: active means hit-call score of the fitted dose curve at least 0.9, where 1 is the maximum; inactive means score below 0.9.
Assays:
Details in all cases: mRNA level, 48 h; actives raise or lower the signal
[1] = read-out: Cytochrome P450 7A1 (Homo sapiens) (UniProt P22680); experiment: LTEA_HepaRG_CYP7A1: Life Technologies and Expression Analysis (LTEA) Assay for Cytochrome P450 7A1 (CYP7A1) using HepaRG (AID 2283496)
Summary of the method: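 HepaRG cells plated 48 h, then switched to serum-free induction medium and exposed in duplicate for 48 h to 8-point half-log series from 100 uM in 0.5% DMSO. CYP7A1 mRNA by qRT-PCR (TaqMan), normalized to ACTB/GAPDH/POLR2A; bidirectional fit versus DMSO.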

[2] = read-out: Glutathione S-Transferase (GSTA2), GSTA2 (gene 2939); experiment: LTEA_HepaRG_GSTA2: Life Technologies and Expression Analysis (LTEA) Assay for Glutathione S-Transferase (GSTA2) using HepaRG (AID 2283497)
Summary of the method: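 HepaRG, 48 h dosing, 8-pt half-log CRC from 100 uM, 0.5% DMSO vehicle, n=2; RNA → Fluidigm TaqMan qRT-PCR; GSTA2 vs ACTB/GAPDH/POLR2A; gain/loss fit vs DMSO.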

[3] = read-out: Glutamate-cysteine ligase catalytic (GCLC), GCLC (gene 2729); experiment: LTEA_HepaRG_GCLC: Life Technologies and Expression Analysis (LTEA) Assay for Glutamate-cysteine ligase catalytic (GCLC) using HepaRG (AID 2283498)
Summary of the method: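 Read-out is GCLC transcript level by Fluidigm-based TaqMan qRT-PCR, normalized to three housekeeping genes and fitted in both directions relative to 0.5% DMSO. Human HepaRG cells received chemicals for 48 h, up to 100 uM.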

[4] = read-out: growth arrest and DNA damage 45 (GADD45G), GADD45G (gene 10912); experiment: LTEA_HepaRG_GADD45G: Life Technologies and Expression Analysis (LTEA) Assay for growth arrest and DNA damage 45 (GADD45G) using HepaRG (AID 2283499)
Summary of the method: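 Human hepatic HepaRG line treated 48 h with chemicals (eight concentrations, half-log steps from 100 uM); transcript induction or repression of GADD45G scored by qRT-PCR versus DMSO vehicle.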

[5] = read-out: Glutamate-cysteine ligase regulatory (GCLM), GCLM (gene 2730); experiment: LTEA_HepaRG_GCLM: Life Technologies and Expression Analysis (LTEA) Assay for Glutamate-cysteine ligase regulatory (GCLM) using HepaRG (AID 2283500)
Summary of the method: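 Cells were plated, cultured 48 h, switched to serum-free induction medium, then dosed in duplicate for 48 h at eight half-log concentrations up to 100 uM. RNA was then profiled by qRT-PCR; gain or loss versus DMSO was fitted.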

[6] = read-out: Glutathione S-transferase M3 (GSTM3), GSTM3 (gene 2947); experiment: LTEA_HepaRG_GSTM3: Life Technologies and Expression Analysis (LTEA) Assay for Glutathione S-transferase M3 (GSTM3) using HepaRG (AID 2283501)
Summary of the method: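 Changes in GSTM3 expression, an oxidative-stress marker, were scored by bidirectional curve fitting against 0.5% DMSO vehicle. Human HepaRG cultures received chemicals for 48 h in duplicate, highest concentration 100 uM with half-log dilutions.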

[7] = read-out: Hypoxia-inducible factor 1-alpha (Homo sapiens) (UniProt Q16665); experiment: LTEA_HepaRG_HIF1A: Life Technologies and Expression Analysis (LTEA) Assay for Hypoxia-inducible factor 1 (HIF1A) Trancription factor using HepaRG (AID 2283503)
Summary of the method: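 Differentiated HepaRG cells in serum-free induction medium exposed 48 h, in duplicate, to 8-point half-log series from 100 uM in 0.5% DMSO. HIF1A mRNA measured by TaqMan qRT-PCR, normalized to ACTB/GAPDH/POLR2A, fitted bidirectionally versus DMSO.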

[8] = read-out: 3-Hydroxy-3-Methylglutaryl-CoA Synthase 2 (HMGCS2), HMGCS2 (gene 3158); experiment: LTEA_HepaRG_HMGCS2: Life Technologies and Expression Analysis (LTEA) Assay for 3-Hydroxy-3-Methylglutaryl-CoA Synthase 2 (HMGCS2) using HepaRG (AID 2283504)
Summary of the method: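 Expression of HMGCS2 in human HepaRG liver cells is measured by qRT-PCR 48 h after dosing (highest 100 uM, half-log series, 0.5% DMSO). Values come from bidirectional concentration-response fitting with DMSO as baseline.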

HGF (gene 3082) = experiment: LTEA_HepaRG_HGF: Life Technologies and Expression Analysis (LTEA) Assay for Hepatocyte Growth Facto (HGF) using HepaRG (AID 2283505)
Summary of the method: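 Gain or loss of HGF mRNA in human HepaRG liver cells after 48 h chemical exposure; eight concentrations up to 100 uM with 0.5% DMSO vehicle, quantified by TaqMan qRT-PCR.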

[9] = read-out: Insulin Like Growth Factor 1 (IGF1), IGF1 (gene 3479); experiment: LTEA_HepaRG_IGF1: Life Technologies and Expression Analysis (LTEA) Assay for Insulin Like Growth Factor 1 (IGF1) using HepaRG (AID 2283506)
Summary of the method: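 HepaRG, plated 48 h, then switched to serum-free induction media; test chemical 8-pt half-log from 100 uM (0.5% DMSO), duplicate, 48 h. Lysis in RLT, TaqMan qRT-PCR, norm. ACTB/GAPDH/POLR2A. Bidirectional fit vs DMSO.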

[10] = read-out: Intercellular Adhesion Molecule 1 (ICAM1), ICAM1 (gene 3383); experiment: LTEA_HepaRG_ICAM1: Life Technologies and Expression Analysis (LTEA) Assay for Intercellular Adhesion Molecule 1 (ICAM1) using HepaRG (AID 2283507)
Summary of the method: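 Gain or loss of transcript in HepaRG hepatic cells is quantified by qRT-PCR after 48 h chemical exposure (up to 100 uM, half-log steps), with DMSO as baseline.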

[11] = read-out: Interleukin 6 (IL6), IL6 (gene 3569); experiment: LTEA_HepaRG_IL6: Life Technologies and Expression Analysis (LTEA) Assay for Interleukin 6 (IL6) using HepaRG (AID 2283509)
Summary of the method: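 HepaRG, ~100,000 cells/well, 48 h pre-culture; serum-free induction medium; cmpd 8-pt half-log from 100 uM, 0.5% DMSO, duplicate, 48 h. Lysis in RLT, TaqMan qRT-PCR; gain or loss vs DMSO.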

[12] = read-out: Interleukin 6 Receptor (IL6R), IL6R (gene 3570); experiment: LTEA_HepaRG_IL6R: Life Technologies and Expression Analysis (LTEA) Assay for Interleukin 6 Receptor (IL6R) using HepaRG (AID 2283510)
Summary of the method: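 Readout is IL6R transcript level by TaqMan qRT-PCR, normalized to three housekeeping genes and fitted bidirectionally against 0.5% DMSO controls. Human HepaRG cells received chemicals for 48 h in serum-free induction medium, highest concentration 100 uM.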

[13] = read-out: Potassium channel subfamily K member 1 (KCNK1), KCNK1 (gene 3775); experiment: LTEA_HepaRG_KCNK1: Life Technologies and Expression Analysis (LTEA) Assay for Potassium channel subfamily K member 1 (KCNK1) using HepaRG (AID 2283511)
Summary of the method: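 Gain or loss of KCNK1 mRNA is the read-out, quantified by qRT-PCR against three housekeeping genes after 48 h chemical treatment of human HepaRG liver cells. Concentrations ran from 100 uM downward in half-log steps, vehicle 0.5% DMSO.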

[14] = read-out: Keratin 19 (KRT19), KRT19 (gene 3880); experiment: LTEA_HepaRG_KRT19: Life Technologies and Expression Analysis (LTEA) Assay for Keratin 19 (KRT19) using HepaRG (AID 2283512)
Summary of the method: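 Gene-expression endpoint in the human liver line HepaRG after 48 h exposure to up to 100 uM test chemical with 0.5% DMSO vehicle; KRT19 mRNA by qRT-PCR, analyzed bidirectionally versus DMSO.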

[15] = read-out: JUN Transcription Factor, JUN (gene 3725); experiment: LTEA_HepaRG_JUN: Life Technologies and Expression Analysis (LTEA) Assay for JUN Transcription Factor using HepaRG (AID 2283513)
Summary of the method: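 Cells plated 48 h, medium switched to serum-free induction medium, then dosed 48 h (100 uM top, half-log dilutions, 0.5% DMSO). RNA isolated; JUN measured by qRT-PCR against three housekeeping genes; gain or loss fitted relative to DMSO.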

[16] = read-out: Lipase C (LIPC), LIPC (gene 3990); experiment: LTEA_HepaRG_LIPC: Life Technologies and Expression Analysis (LTEA) Assay for Lipase C (LIPC) using HepaRG (AID 2283514)
Summary of the method: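 Read-out is LIPC transcript level by TaqMan qRT-PCR, normalized to three housekeeping genes, after 48 h chemical treatment of human HepaRG liver cells. Curves span eight concentrations topping at 100 uM; activity in either direction scored relative to 0.5% DMSO.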

[17] = read-out: Lipoprotein lipase (LPL), LPL (gene 4023); experiment: LTEA_HepaRG_LPL: Life Technologies and Expression Analysis (LTEA) Assay for Lipoprotein lipase (LPL) using HepaRG (AID 2283515)
Summary of the method: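 Read-out is LPL transcript level by qRT-PCR, normalized to three housekeeping genes and fitted bidirectionally against the DMSO control. Human HepaRG cells received chemicals for 48 h at up to 100 uM.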

[18] = read-out: Heat shock 70 kDa protein 1 (HSPA1A), gene 3303; experiment: LTEA_HepaRG_HSPA1A: Life Technologies and Expression Analysis (LTEA) Assay for Heat shock 70 kDa protein 1 (HSPA1A) using HepaRG (AID 2283502)
Summary of the method: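 Readout is HSPA1A transcript level by microfluidic qRT-PCR, normalized to three housekeeping genes and analysed for gain or loss of signal relative to 0.5% DMSO. Human HepaRG cultures received test chemicals for 48 h at up to 100 uM.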

Measured: AC50

Sequence of Hypoxia-inducible factor 1-alpha (Homo sapiens) (Q16665 whole entry, looked up): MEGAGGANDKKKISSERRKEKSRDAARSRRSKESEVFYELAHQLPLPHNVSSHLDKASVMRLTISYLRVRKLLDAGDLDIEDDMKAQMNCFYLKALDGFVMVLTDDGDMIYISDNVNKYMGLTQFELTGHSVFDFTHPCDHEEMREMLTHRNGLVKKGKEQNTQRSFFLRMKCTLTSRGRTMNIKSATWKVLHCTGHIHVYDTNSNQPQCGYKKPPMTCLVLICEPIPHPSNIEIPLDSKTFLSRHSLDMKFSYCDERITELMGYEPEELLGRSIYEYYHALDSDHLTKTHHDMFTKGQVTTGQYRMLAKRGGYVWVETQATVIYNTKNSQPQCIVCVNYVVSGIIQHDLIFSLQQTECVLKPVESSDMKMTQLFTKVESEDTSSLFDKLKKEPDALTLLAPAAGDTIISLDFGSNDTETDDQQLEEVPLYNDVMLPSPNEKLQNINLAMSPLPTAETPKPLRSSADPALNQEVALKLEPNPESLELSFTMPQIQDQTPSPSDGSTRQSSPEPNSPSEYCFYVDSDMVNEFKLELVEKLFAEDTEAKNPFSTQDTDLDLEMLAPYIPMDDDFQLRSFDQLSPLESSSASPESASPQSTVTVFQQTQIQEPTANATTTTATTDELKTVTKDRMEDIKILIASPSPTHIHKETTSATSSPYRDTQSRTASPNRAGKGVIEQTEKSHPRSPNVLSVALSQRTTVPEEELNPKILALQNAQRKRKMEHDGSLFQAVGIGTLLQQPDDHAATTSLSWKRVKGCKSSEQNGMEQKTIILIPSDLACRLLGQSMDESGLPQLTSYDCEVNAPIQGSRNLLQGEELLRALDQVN

CCCCOC(=O)c1ccccc1C(=O)OCc1ccccc1
not listed: [18]
inactive: all other assays above

Nc1ccc(Oc2ccc(N)cc2)cc1
not listed: [18]
inactive: all other assays above

Nc1ccc([N+](=O)[O-])cc1
not listed: [18]
inactive: all other assays above

CC(C)(O)c1cnn2c(-c3ccc(F)c(-c4c(F)cccc4C#N)c3)cnc2n1
active: [1] 4.14 µM | [8] 13.1 µM | [9] 1.35 µM | [16] 2.9 µM
not listed: [18]
inactive: all other assays above

O=C(Nc1ccccc1)c1ccccc1I
active: [1] 28.9 µM | [3] 29.2 µM | [4] 10.3 µM | [5] 50 µM | [9] 19.1 µM | [14] 22.6 µM | [16] 50 µM
not listed: [18]
inactive: all other assays above

CC(C)(C)C(O)(CCc1ccc(Cl)cc1)Cn1cncn1 (stereo not drawn)
inactive: [3] | [6] | [18] | [11] | [12] | [13] | [14]
active: [1] 50 µM | [2] 76.4 µM | [4] 50 µM | [5] 50 µM | [8] 72.3 µM | HGF (gene 3082) 79.1 µM | [9] 50 µM | [10] 50 µM | [16] 71.8 µM | [17] 74.4 µM

CC(C)(C)OOC(C)(C)CCC(C)(C)OOC(C)(C)C
not listed: [7]
inactive: all other assays above

ClC1=C(Cl)[C@]2(Cl)[C@H]3[C@H]([C@@H]4C=C[C@H]3C4)[C@@]1(Cl)C2(Cl)Cl
active: [1] 19.4 µM | [5] 12.7 µM
not listed: [7]
inactive: all other assays above

— PubChem BioAssay (EPA / NIEHS)
